According to paper doi:10.1101/2024.03.05.583629:

Biological target: pT7_6His-AlfaTag-ZIF268 (human, UniProt P18146 335-423)
Assay: PADIT-seq
Conditions: dsDNA, one strand shown

Q: How did the binding signal turn out when “CTCGAGGATATCAAGATCTGGCCTCGGCTTATGGGCGGGAACCTCTAGCTAGCCGACTCACTATAGGGATAATCGCCCTGAGCAAAGACC” was run?
A: 0.0657 ± 0.0898 log2FC

Q: Which binding signal does the source give for “CTCGAGGATATCAAGATCTGGCCTCGGCCATCCACGCGGAACCTCTAGCTAGCCGACTCACTATAGGGATAATCGCCCTGAGCAAAGACC” here?
A: 0.00839 ± 0.0869 log2FC

Q: “CTCGAGGATATCAAGATCTGGCCTCGGCAAACTAAAAGGAACCTCTAGCTAGCCGACTCACTATAGGGATAATCGCCCTGAGCAAAGACC” was tested. Which binding signal did it give?
A: 0.0456 ± 0.191 log2FC

Q: How did the binding signal turn out when “CTCGAGGATATCAAGATCTGGCCTCGGCATTTTATATGGAACCTCTAGCTAGCCGACTCACTATAGGGATAATCGCCCTGAGCAAAGACC” was run?
A: 0.238 ± 0.0895 log2FC

Q: With “CTCGAGGATATCAAGATCTGGCCTCGGCCGCCCACTGGGAACCTCTAGCTAGCCGACTCACTATAGGGATAATCGCCCTGAGCAAAGACC” as the sequence, how does the binding signal read?
A: 0.278 ± 0.104 log2FC

Q: Which binding signal does the source give for “CTCGAGGATATCAAGATCTGGCCTCGGCGTTTTACCAGGAACCTCTAGCTAGCCGACTCACTATAGGGATAATCGCCCTGAGCAAAGACC” here?
A: 0.0291 ± 0.0981 log2FC

Q: With “CTCGAGGATATCAAGATCTGGCCTCGGCAGGATAAAAGGAACCTCTAGCTAGCCGACTCACTATAGGGATAATCGCCCTGAGCAAAGACC” as the sequence, how does the binding signal read?
A: 0.0545 ± 0.0675 log2FC

Q: For “CTCGAGGATATCAAGATCTGGCCTCGGCGCGTGGACAGGAACCTCTAGCTAGCCGACTCACTATAGGGATAATCGCCCTGAGCAAAGACC”, which binding signal is on record?
A: 0.15 ± 0.106 log2FC

Q: Which binding signal does the source give for “CTCGAGGATATCAAGATCTGGCCTCGGCTTTTTAGAAGGAACCTCTAGCTAGCCGACTCACTATAGGGATAATCGCCCTGAGCAAAGACC” here?
A: 0.0735 ± 0.104 log2FC

Q: For “CTCGAGGATATCAAGATCTGGCCTCGGCGCGTGGGTGGGAACCTCTAGCTAGCCGACTCACTATAGGGATAATCGCCCTGAGCAAAGACC”, which binding signal is on record?
A: 4.08 ± 0.0892 log2FC

Q: Which binding signal does the source give for “CTCGAGGATATCAAGATCTGGCCTCGGCCGCCCAATGGGAACCTCTAGCTAGCCGACTCACTATAGGGATAATCGCCCTGAGCAAAGACC” here?
A: 0.0226 ± 0.0907 log2FC

Q: With “CTCGAGGATATCAAGATCTGGCCTCGGCTAGCTAAAAGGAACCTCTAGCTAGCCGACTCACTATAGGGATAATCGCCCTGAGCAAAGACC” as the sequence, how does the binding signal read?
A: 0.0229 ± 0.123 log2FC

Q: How did the binding signal turn out when “CTCGAGGATATCAAGATCTGGCCTCGGCCTTTTAAGGGGAACCTCTAGCTAGCCGACTCACTATAGGGATAATCGCCCTGAGCAAAGACC” was run?
A: 0.073 ± 0.082 log2FC

Q: “CTCGAGGATATCAAGATCTGGCCTCGGCGTATGGGCGGGAACCTCTAGCTAGCCGACTCACTATAGGGATAATCGCCCTGAGCAAAGACC” was tested. Which binding signal did it give?
A: 0.246 ± 0.0831 log2FC
